Only some compounds are listed: those with a hit (about 17% of all), similar ones and a draw of the others.
HT1080NT lethal: kills 2HG-producing HT-1080-NT fibrosarcoma cells; HT-1080-NT fibrosarcoma viability, CellTiter-Glo ATP luminescence, 48 h; Potency, µM (highest dose often 46.1 µM), without a hit: at the top dose activity, negative = less viability, actives largely listed as cytotoxic; hit rate 1.6% among 360,000; AID 686970;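 further: NT is the 2HG producing partner of a matched IDH1 knockdown line; 0% = DMSO-treated cells and -100% = media-only wells without cells; nearly all actives have a fitted effect of over 55% in size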
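HT-1080-NT fibrosarcoma cells (2HG-overproducing), 750 cells/well in RPMI with 5% FBS, dosed after 2 h and incubated 48 h at 37C. CellTiter-Glo luminescence normalized to DMSO and no-cell wells; concentration-response curves fitted and classed.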
TGFb inhibitor: blocks TGF-b signaling; HepG2 CAGA-GFP TGF-b/SMAD3 reporter, GFP fluorescence, 18 h; TGF-beta stimulated, 500 pg/mL final; Potency, µM (titrated, usually from 46.1 µM), for inactives: at the top dose activity, negative = inhibition, hits mostly inhibitors; hit rate 1.2% among 410,000; AID 588855; further: on the % scale 0 is the no-effect control and ±100 the full control effect; nearly all actives have a fitted effect of over 65% in size
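Smad-responsive CAGA-GFP expression was quantified in HEPG2 cells exposed to compounds and 500 pg/mL final TGF-beta for 18 h at 37 degrees C; unstimulated wells defined full inhibition.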
HT1080 IDH1KD tx: toxicity to HT-1080 IDH1 knockdown cells (counter line). hit rate 2% among 360,000. HT-1080 IDH1 knockdown viability, ATP luminescence, 48 h. Potency, µM (series often up to 46.1 µM), for the others: at the highest dose activity, negative = toxicity, usual class: cytotoxic;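 further: 0% = DMSO wells and -100% = cell-free medium wells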
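In this qHTS, HT-1080 cells depleted of IDH1 are exposed for 48 h at 37 °C to compound titrations. Toxicity is scored from CellTiter-Glo luminescence, with DMSO as full viability and medium alone as none.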
DT40 TDP1 CPT: DT40-hTDP1 cell growth loss with CPT | chicken DT40 Tdp1-/-;hTDP1 cells + 20 nM CPT, ATP luminescence, 48 h | Potency, µM (titrated, usually from 46.2 µM), for the others: at the top dose activity change, negative = growth inhibition, most hits filed as inhibitors | hit rate 12% among 420,000 | AID 686979; further: on the % scale 0 is the no-effect control and ±100 the full control effect; nearly all actives have a fitted effect of over 55% in size
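Cell growth measured by CellTiter-Glo luminescence after a minimum 48 h, 37 C compound exposure with 20 nM CPT in Tdp1-knockout DT40 cells stably expressing hTDP1, seeded 400/well; qHTS titration format.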
HepG2 viability: kills HepG2 cells in TGF-b inhibitor counter-screen; HepG2 CAGA-GFP viability, ATP luminescence, 18 h; hit rate 0.76% among 410,000; AID 588856; Potency, µM (highest dose often 46.1 µM), without a hit: at the highest dose activity change, negative = cytotoxicity, most hits filed as cytotoxic
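HepG2 CAGA-GFP cells (1000/well, DMEM with 1% FBS) received compound, then TGF-beta at 500 pg/mL final, and were incubated 18 hours at 37 degrees C. Viability was read by CellTiter-Glo luminescence. Media-only wells were set as complete cell-killing and DMSO as no toxicity.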
TDP1 cell noCPT: qHTS for Inhibitors of human tyrosyl-DNA phosphodiesterase 1 (TDP1): qHTS in cells in absence of CPT. DT40 Tdp1-/- hTDP1 cells, no CPT, ATP luminescence, 48 h. Potency, µM (highest dose often 46.2 µM), without a hit: at the highest dose activity change, negative = growth inhibition, most hits filed as inhibitors. hit rate 15% among 420,000. AID 686978, 2013; further: on the % scale 0 is the no-effect control and ±100 the full control effect; nearly all actives have a fitted effect of over 55% in size
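Chicken DT40 Tdp1-/- cells complemented with human TDP1, screened without camptothecin (DMSO vehicle only), 400 cells/well. Compounds pin-transferred, cells incubated at 37 °C for at least 48 hr. Growth read as ATP-dependent luminescence (CellTiter-Glo, 30 min at RT).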
Starred values were filed as active, the others as inactive; ? = inconclusive; . = no result given; [ ] = dose if it differs, or a comment. The call rests on the fitted dose curve; in most records, active means well fitted curve in the direction sought with a large enough effect; inconclusive means small, poorly fitted or top-dose-only effect, or another doubt; inactive means no such curve, though single readings can be large; an effect the other way counts as inactive or inconclusive. Potency means the concentration at half of the fitted maximal effect.

SMILES | HT1080NT lethal | TGFb inhibitor | HT1080 IDH1KD tx | DT40 TDP1 CPT | HepG2 viability | TDP1 cell noCPT
CCc1nc2ccccc2c(=O)n1/N=C/c1ccc(Cl)cc1 | -11.2% | -14.5% | -1.8% | -29.6% | -63.7% | 16.4µM*
Cc1nc(NC(=O)c2ccccc2)sc1C | -20.3% | 8.8% | -13.4% | -22.8% | 15.8µM* | ?
CCN(CC)CCOC(=O)c1ccc(NC(=O)c2nn(C)c3c2COc2ccccc2-3)cc1 | . | -5.7% | . | 4.11µM* | -27.3% | 3.26µM*
CCN(CC)C(=O)CSc1nnc(CNc2ccc(F)cc2)n1-c1ccccc1 | -2.5% | -24.4% | -4.9% | -19.6% | 0.3% | -27.2%
FC(F)(F)Oc1ccccc1C(c1nnnn1Cc1ccccc1)N1CCN(C/C=C/c2ccccc2)CC1 (configuration not stated) | -18.4% | ? | -16.1% | ? | -40.0% | ?
CC(=O)NC12CC3CC(C1)CC(C(=O)N(C)Cc1cccc(Cl)c1Cl)(C3)C2 | 3.3% | ? | -4.5% | ? | -35.0% | -3.0%
CNC(=S)N/N=C/c1ccc(OCC(=O)Nc2c(C)cc(C)cc2C)c(OC)c1 | -20.5% | -42.4% | -14.6% | 20.6µM* | -13.4% | ?
CCOc1cc(/C=N/NS(=O)(=O)c2ccccc2)ccc1OS(=O)(=O)c1ccc(C)cc1 | -6.8% | 15.0% | -4.9% | ? | 2.5% | -25.0%
COc1ccc(/C=N/NC(=O)c2cc(-c3ccccc3)nc3ccccc23)c(OC)c1 | -12.7% | -12.7% | 0.0% | 14.6µM* | -22.7% | ?
COc1ccc(-c2[nH]ncc2C=O)cc1 | 6.4% | -12.5% | -11.7% | -23.9% | -29.1% | -7.5%
CC1(C(=O)NCc2ccccc2)CSCC(=O)N1Cc1cccc(C(F)(F)F)c1 (configuration not stated) | -20.0% | . | -0.1% | 18.4µM* | . | ?
Cc1ccc(C(C[N+](=O)[O-])c2c(C)[nH]n(-c3ccccc3)c2=O)cc1 (configuration not stated) | -4.7% | ? | -1.1% | 4.61µM* | -26.8% | 5.8µM*
c1ccc(-c2cc(-c3ccc(N4CCOCC4)cc3)nc3ccccc23)cc1 | 16.8% | 9.8% | 25.8% | 3.5% | 29.2% | 2.8%
COC(=O)[C@@]12CCCCN1[C@H](c1ccc(-c3ccc(OC)cc3)cc1)[C@@H]1C(=O)N(C)C(=O)[C@@H]12 | 0.3% | -2.3% | -1.1% | 20.6µM* | 5.1% | 20.6µM*
O=c1c(-c2cccs2)nc2cnc(N3CCNCC3)nc2n1Cc1cccs1 | . | . | . | 7.31µM* | . | 13µM*
Fc1ccc(-c2noc3ncnc(NCc4cccc(Cl)c4)c23)cc1 | . | -7.9% | . | -4.4% | -6.5% | ?
COc1ccc(C(=O)c2cn(Cc3ccccc3F)c3cc4c(cc3c2=O)OCCO4)cc1OC | . | ? | . | ? | -24.6% | 20.6µM*
Cc1cc2nc(N3CCCN(Cc4cccn4-c4ncccn4)CC3)nc(C)c2cc1C | . | . | . | -14.2%[9.04 µM] | . | 16.4µM*
C[C@@H]1[C@H](c2ccccc2)OCCS(=O)(=O)N1Cc1cccc(Cl)c1 | . | ? | . | ? | -2.3% | 12.6µM*
CCc1nc2ccc(C(=O)NCCCn3ccnc3)cn2c1N(C)CCCc1ccccc1 | ? | -9.1% | ? | 18.4µM* | -30.6% | ?
CCc1cc2cc(C)cc(C)c2nc1SCC(=O)Nc1cc(C)on1 | 0.7% | 1.2% | -16.8% | -6.0% | -0.4% | 23.2%
Cc1cccc(-c2noc(-c3ccc(NC4CCCC4)c([N+](=O)[O-])c3)n2)c1 | . | ? | . | -24.6% | -1.4% | -25.8%
Cc1ccc(C)c(CC(=O)N2CCCC(c3cc(C(=O)NCc4ccccc4)no3)C2)c1 (configuration not stated) | 2.2% | -13.2% | 0.2% | ? | -29.3% | ?
CCCCCCCCCCCCCCC(F)C(=O)O (configuration not stated) | . | . | . | 3.8%[4.12 µM] | . | 9.4%[4.12 µM]
CC(=O)c1c(C)[nH]c(C(=O)OCc2nnc(-c3ccc([N+](=O)[O-])cc3)o2)c1C | 23.1µM* | -10.9% | ? | 23.1µM* | -20.9% | 14.6µM*

High-throughput results as filed in PubChem BioAssay.
